Screening data: PubChem BioAssay, National Center for Advancing Translational Sciences (NCATS)
KB-3-1 tox: qHTS assay for MDR1-selective chemotherapeutics: Primary screen using the parental adenocarcinoma cell KB-3-1; KB-3-1 viability, CellTiter-Glo ATP luminescence, 72 h; Potency, µM (highest dose often 46.1 µM), most hits filed as cytotoxic; hit rate 1.4% among 400,000; further: on the % scale 0 is the no-effect control and ±100 the full control effect; nearly all actives have a fitted effect of over 60% in size
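Multi-concentration cytotoxicity screen in KB-3-1 cells grown in DMEM lacking phenol red with 10% FBS. After 72 h at 37 °C with compound, ATP-dependent luminescence was recorded.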
HT1080NT lethal: qHTS for induction of synthetic lethality in tumor cells producing 2HG: qHTS for the HT-1080-NT fibrosarcoma cell line. HT-1080-NT fibrosarcoma viability, CellTiter-Glo ATP luminescence, 48 h. Potency, µM (titrated, usually from 46.1 µM), inactives show at the highest dose activity, negative = less viability, usual class: cytotoxic. hit rate 1.6% among 360,000;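 further: NT is the 2HG producing partner of a matched IDH1 knockdown line; 0% = DMSO-treated cells and -100% = media-only wells without cells; nearly all actives have a fitted effect of over 55% in size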
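Compounds were tested in concentration-response format on HT-1080-NT cells for 48 hours at 37 degrees C. Cell viability came from CellTiter-Glo luminescence; curves were classified by r2, response magnitude and activity.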
SW480 rerep: A quantitative high throughput screen for small molecules that induce DNA re-replication in SW480 colon adenocarcinoma cells | SW480 DNA re-replication, Hoechst DNA content imaging, 48 h | Potency, µM (doses to about 46.1 µM), for inactives: at the top dose re-replication activation, hits mostly activators | hit rate 1.8% among 340,000 | AID 624297, 2012; further: % of control where 0% means no effect; nearly all actives have a fitted effect of over 55% in size
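DNA re-replication was detected as more nuclei of elevated Hoechst intensity after 48 hr exposure to compound (23 nL pinned per well of 250 cells).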
HT1080 IDH1KD tx: qHTS for induction of synthetic lethality in tumor cells producing 2HG: qHTS for the HT-1080-IDH1KD cell line | HT-1080 IDH1 knockdown viability, ATP luminescence, 48 h | Potency, µM (top dose mostly 46.1 µM), for the others: at the top dose activity, negative = toxicity, hits mostly cytotoxic | hit rate 2% among 360,000;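 further: 0% = DMSO wells and -100% = cell-free medium wells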
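Knockdown cells (IDH1KD HT-1080) received compounds 2 h after plating at 750 cells/well and were kept 48 h at 37 °C in 5% FBS RPMI. A CellTiter-Glo luminescence read gave % activity for curve fitting.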
MCF10A rereplic: A quantitative high throughput screen for small molecules that induce DNA re-replication in MCF 10a normal breast cells; MCF 10A DNA re-replication, Hoechst nuclear intensity, 48 h; hit rate 2.9% among 350,000; Potency, µM (top dose mostly 46.1 µM), inactives show at the top dose activity, positive = re-replication, actives largely listed as activators; further: % of control where 0% means no effect; nearly all actives have a fitted effect of over 50% in size
KB-V1 MDR tox: qHTS assay for MDR1-selective chemotherapeutics: Primary screen using the drug-selected MDR subline cells KB-V1; KB-V1 MDR cells viability, CellTiter-Glo, 72 h; Potency, µM (doses to about 46.1 µM), usual class: cytotoxic; hit rate 3.4% among 400,000; AID 1347076, 2019; further: on the % scale 0 is the no-effect control and ±100 the full control effect; nearly all actives have a fitted effect of over 60% in size
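KB-V1 cells (P-gp-expressing MDR subline of KB-3-1) in phenol-red-free DMEM with 10% FBS were exposed to library compounds over a concentration series for 72 h at 37 degrees C. Viability read by CellTiter-Glo luminescence; concentration-effect curves fitted after normalization.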
* marks the source's active call; other numbers are inactive results; i = inactive; ? = inconclusive; . = not tested or not shown. An excerpt weighted towards active compounds, which were near 8% of everything screened. The call rests on the fitted dose curve; in most records, active means well fitted curve in the direction sought with a large enough effect; inconclusive means small, poorly fitted or top-dose-only effect, or another doubt; inactive means no such curve, though single readings can be large; an effect the other way counts as inactive or inconclusive. Potency means the concentration at half of the fitted maximal effect.

SMILES | KB-3-1 tox | HT1080NT lethal | SW480 rerep | HT1080 IDH1KD tx | MCF10A rereplic | KB-V1 MDR tox
NCC(=O)c1ccc2ccccc2c1 | i | . | . | . | . | i
CCOC(=O)N(CC)c1ccc(C(O)(C(=O)OCC)C(F)(F)F)cc1 (configuration not stated) | i | 17% | -17% | 17% | -15% | i
CCCC(C)c1nnc(NC(=O)CCS(=O)(=O)c2ccccc2)s1 (configuration not stated) | i | -11% | ? | -21% | ? | i
Cc1ccc(S(=O)(=O)Nc2ccc3ncccc3c2[N+](=O)[O-])cc1 | 18µM* | -3% | ? | -5% | ? | 21µM*
CCCCn1c(=O)c(C(=O)Nc2cnccn2)c(O)c2ccccc21 | 7.3µM* | -19% | 0% | -28% | ? | ?
CCCNS(=O)(=O)c1ccc(OCC(=O)N2CCN(Cc3ccc4c(c3)OCO4)CC2)cc1 | i | -11% | -2% | -2% | ? | ?
CC[C@H]1CC2CN3CCc4c([nH]c5cc(OC)ccc45)[C@](C(=O)OC)(C2)[C@H]13 | i | 3% | 0.73µM* | -2% | ? | i
